Measured values reported in the supplement of paper PMC6522484.
± gives the standard deviation of the averaged measurements.

Key:
DLD1 [1] = test: cell viability (CellTiter-Glo) relative to plate median (fraction of plate median); higher = more viable cells; conditions: 5 µM; treatment time 24 h; reporter: 7TFP
Summary of the method: (§1)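 Per-well firefly luciferase or CellTiterGlo luminescence, normalised to the plate median, is what is reported. It was measured in colorectal cancer cells with stable lentiviral TCF/Wnt firefly luciferase reporters after a 24 h treatment with library compounds at a final 5 µM. The mean of two independent replicates is given.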

HCT116 = test: as above; conditions: 5 µM; treatment time 24 h; reporter: TCF4/Wnt
Summary of the method: as §1

SW480 [2] = test: as above; conditions: 5 µM; treatment time 24 h; reporter: 7TFP
Summary of the method: as §1

DLD1 [3] = test: TCF/Wnt firefly luciferase reporter signal relative to plate median (fraction of plate median); higher = higher Wnt reporter signal; conditions: 5 µM; treatment time 24 h; reporter: 7TFP
Summary of the method: as §1

SW480 [4] = test: as above; conditions: 5 µM; treatment time 24 h; reporter: 7TFP
Summary of the method: as §1

| Compound | cell viability (DLD1 [1]) | cell viability (HCT116) | cell viability (SW480 [2]) | TCF/Wnt firefly luciferase reporter signal (DLD1 [3]) | TCF/Wnt firefly luciferase reporter signal (SW480 [4]) |
| --- | --- | --- | --- | --- | --- |
| Oc1ccc2c3c1O[C@H]1[C@@H](O)CC[C@@]4(O)[C@@H](C2)N(CC2CCC2)CC[C@]314 | 1 ± 0.067 | 1 ± 0.014 | 0.942 ± 0.082 | 0.979 ± 0.03 | 1.06 ± 0.064 |
| NCC(CC(=O)O)c1ccc(Cl)cc1 (stereo not given) | 0.998 ± 0.088 | 0.9975 ± 0.0035 | 1.03 ± 0.028 | 0.897 ± 0.1 | 1.02 ± 0.12 |
| CNNC | 0.936 ± 0.021 | 0.866 ± 0.11 | 0.945 ± 0.017 | 1.03 ± 0.14 | 0.894 ± 0.14 |
| CC(C)=CCCC1(C)C=Cc2c(O)c3c(c(CC=C(C)C)c2O1)OC12C(=CC4CC1C(C)(C)OC2(C/C=C(/C)C(=O)O)C4O)C3=O (stereo not given) | 0.911 ± 0.11 | 0.979 ± 0.016 | 0.996 ± 0.1 | 0.848 ± 0.069 | 0.921 ± 0.054 |
| COc1cccc2c1cc([N+](=O)[O-])c1c(C(=O)O)cc3c(c12)OCO3 | 0.983 ± 0.052 | 1.06 ± 0.098 | 1.01 ± 0.018 | 1.28 ± 0.12 | 1.1 ± 0.13 |
| CC(C)c1cc2c(c(O)c1O)[C@@]1(C(=O)O)CCCC(C)(C)[C@@H]1CC2 | 0.981 ± 0.013 | 1.03 ± 0.079 | 1.03 ± 0.021 | 1.03 ± 0.021 | 0.944 ± 0.11 |
| CO[C@]12C[C@@H](COC(=O)c3cncc(Br)c3)CN(C)[C@@H]1Cc1cn(C)c3cccc2c13 | 0.999 ± 0.16 | 0.976 ± 0.033 | 0.999 ± 0.03 | 0.968 ± 0.1 | 1 ± 0.04 |
| C=C[C@H]1CN2CC[C@H]1C[C@H]2[C@H](OC(=O)OCC)c1ccnc2ccc(OC)cc12 | 1.01 ± 0.06 | 0.911 ± 0.063 | 0.995 ± 0.035 | 0.956 ± 0.013 | 0.98 ± 0.1 |
| CC(=O)O[C@@H]1CC[C@@]2(C)[C@@H](CC[C@@H]3[C@@H]2CC[C@]2(C)C(=O)CC[C@@H]32)C1 | 1.025 ± 0.0071 | 0.924 ± 0.28 | 1.01 ± 0.04 | 1.15 ± 0.035 | 1.08 ± 0.099 |
| COC(=O)[C@]1(C)CC[C@]2(C)CC[C@]3(C)C4=CC=C5C(=CC(=O)C(O)=C5C)[C@]4(C)CC[C@@]3(C)[C@@H]2C1 | 0.981 ± 0.0085 | 1.16 ± 0.05 | 1.03 ± 0.014 | 1.11 ± 0.071 | 1.03 ± 0.08 |
| CN1[C@@H]2C[C@@H](OC(=O)[C@H](CO)c3ccccc3)C[C@H]1[C@@H]1O[C@@H]12 | 1.04 ± 0.042 | 1.07 ± 0.042 | 0.99 ± 0.0099 | 1.02 ± 0.1 | 1.035 ± 0.0071 |
| CC(C)(C)[C@]1(O)C[C@@H]2OC(=O)C[C@@]23C(=O)O[C@@H]2OC(=O)[C@H](O)[C@]213 | 0.922 ± 0.033 | 1.03 ± 0.05 | 1.01 ± 0.077 | 1.17 ± 0.042 | 1.07 ± 0.1 |
| CO[C@H]1C[C@H](O[C@H]2CC[C@@]3(C)[C@H](CC[C@@H]4[C@@H]3CC[C@]3(C)[C@@H](C5=CC(=O)OC5)[C@@H](OC(C)=O)C[C@]43O)C2)O[C@@H](C)[C@@H]1O | 1.26 ± 0.028 | 0.486 ± 0.31 | 1.31 ± 0.13 | 0.123 ± 0.13 | 0.171 ± 0.12 |
| CN1C[C@H](CNC(=O)OCc2ccccc2)C[C@@H]2c3cccc4c3c(cn4C)C[C@H]21 | 1.03 ± 0.049 | 1.03 ± 0.069 | 1.09 ± 0.057 | 0.986 ± 0.049 | 1.01 ± 0.052 |
| Oc1ccc(Cl)cc1Cc1cc(Cl)ccc1O | 0.881 ± 0.12 | 0.868 ± 0.0092 | 1.03 ± 0.035 | 0.883 ± 0.17 | 0.953 ± 0.081 |
| CC1=CC(=O)c2c(O)cccc2C1=O | 0.0607 ± 0.019 | 0.229 ± 0.24 | 0.404 ± 0.51 | 0.0412 ± 0.032 | 0.157 ± 0.19 |
| Cc1ccc(/N=C/N(C)/C=N/c2ccc(C)cc2C)c(C)c1 | 1.01 ± 0.021 | 0.988 ± 0.074 | 0.975 ± 0.036 | 1.1 ± 0.057 | 0.927 ± 0.12 |
| CSc1nc(NC(C)C)nc(NC(C)C)n1 | 0.9725 ± 0.0035 | 0.92 ± 0.11 | 1 ± 0.014 | 1.06 | 1.07 ± 0.014 |
| CC(C)C[C@H]1C(=O)N2CCC[C@H]2[C@]2(O)O[C@](NC(=O)[C@@H]3C=C4c5cccc6[nH]c(Br)c(c56)C[C@H]4N(C)C3)(C(C)C)C(=O)N12 | 1.05 ± 0.014 | 0.974 ± 0.08 | 1.07 ± 0.014 | 0.985 ± 0.021 | 0.931 ± 0.052 |
| CC1=C2C(=CO[C@H](C)[C@H]2C)C(O)=C(C(=O)O)C1=O | 0.939 ± 0.076 | 1 ± 0.022 | 0.923 ± 0.027 | 0.861 ± 0.13 | 0.9055 ± 0.0035 |
| CC(C)(O)[C@@H]1[C@H]2OC(=O)[C@@H]1[C@]1(O)C[C@H]3O[C@]34C(=O)O[C@H]2[C@]14C | 1.03 ± 0.046 | 0.949 ± 0.021 | 1.025 ± 0.0071 | 1.02 ± 0.17 | 1.04 ± 0.089 |
| C[C@H]1CC[C@]2(NC1)O[C@H]1C[C@H]3[C@@H]4CC[C@H]5C[C@@H](O)CC[C@]5(C)[C@H]4CC[C@]3(C)[C@H]1[C@@H]2C | 0.956 ± 0.076 | 1.01 ± 0.052 | 0.988 ± 0.06 | 1.03 ± 0.035 | 1.09 ± 0.057 |
| N#C/C(=C\c1ccc(O)cc1)C(=O)O [alpha-CYANO-4-HYDROXYCINNAMIC ACID] | 1.01 ± 0.014 | 1.04 ± 0.058 | 0.9385 ± 0.0078 | 0.996 ± 0.034 | 0.913 ± 0.033 |
| C=C1C2CC[C@@]3(C)[C@H](c4ccoc4)OC(=O)C[C@]13O[C@H]1CC(=O)C(C)(C)[C@H](C(OC(C)=O)C(=O)OC)[C@@]21C (stereo not given in full) | 1.025 ± 0.0071 | 1.13 ± 0.057 | 1 ± 0.014 | 1.16 ± 0.057 | 0.826 ± 0.048 |
| CC[C@@]1(O)C[C@H](O)c2c(cc3c(c2O)C(=O)c2c(O)ccc(O)c2C3=O)[C@H]1C(=O)OC | 1.02 ± 0.067 | 1.05 ± 0.035 | 1.01 ± 0.03 | 1.08 ± 0.021 | 0.908 ± 0.12 |
| COc1cccc(C=O)c1OC | 1.01 ± 0.022 | 1.1 ± 0.15 | 1 ± 0.043 | 1.03 ± 0.073 | 0.914 ± 0.088 |
| COc1c2c(cc3c1OCO3)CC[N+](C)=C2 | 0.978 ± 0.046 | 0.945 ± 0.072 | 0.991 ± 0.07 | 1 ± 0.036 | 1.075 ± 0.0071 |
| CC1C[C@H]2CC(=O)[C@H]3CCCN4CCC[C@H]2[C@]34C1.[O-][Cl+3]([O-])([O-])O (stereo not given in full) | 0.97 ± 0.011 | 1.01 ± 0.031 | 0.933 ± 0.0042 | 1.1 ± 0.099 | 1.1 ± 0.16 |
